# Measurements taken from PubChem BioAssay AID802 (Columbia University Molecular Screening Center, 2007).
# Hit rate of the full screen: of about 95,000 compounds, about 460 (0.48%) were called active. This is one part of a sample in which actives are shown more often than they occur. Values without a mark were called inactive.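 How the source made its calls: active means inhibition above the batch mean plus 3 SD, with images confirmed as a hit by eye (cut at about 37% in these data); inconclusive means inhibition above that limit but hit not confirmed in images; inactive means inhibition not above that limit.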
# Assay: blockers of endothelial VCAM-1 upregulation by TNFa – imaging, HUVEC, TNFa stimulus, immunofluorescence, primary screen (AID 802);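 further: 0% = TNF-stimulated DMSO wells and 100% = unstimulated control wells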
# Conditions: HUVEC TNFa-induced VCAM-1 immunofluorescence, high-content imaging; at 2 µM; hits give high values
row,SMILES,inhibition
1,O=C(N/N=C\c1ccc(-c2ccc(Cl)c(Cl)c2)o1)C(=O)N1CCCC1,-4.3%
2,S=C(NCCC1=CCCCC1)Nc1ccccc1,2.2%
3,COc1ccccc1/C=C/C1=NC(=C\N(C)C)/C(=O)O1,5.1%
4,Cc1nnc(NC(=O)CSc2nc(C3CCCCC3)nc3ccccc23)s1,-0.5%
5,Cc1nnsc1S(=O)(=O)Cc1ccccc1Cl,1.2%
6,O=C(Nc1cc2c3c(c1)C1CCCC1CN3CC1CCCC21)c1ccc([N+](=O)[O-])cc1 (stereo unspecified),3%
7,O=C(OC1CCCCC1=O)c1cccc(S(=O)(=O)NCc2ccccc2)c1 (stereo unspecified),-3.3%
8,Cc1cccc(N=C2NC(=O)CS2)c1C,97.1% (active)
9,O=C(Nc1ccccc1)c1nnsc1S(=O)(=O)c1ccc(Cl)cc1,59.3% (active)
10,CCCCCCC12CCC(C(=O)O)(CC1)CC2,25.1%
11,COc1cc(NS(=O)(=O)c2ccc(N/C=C(\C=O)c3nc4cc(Cl)ccc4o3)cc2)nc(OC)n1,-2.6%
12,COC(=O)c1ccc(S(=O)(=O)N2CCC(c3nc4ccccc4o3)CC2)cc1,-1.2%
13,C=CCn1c(N)c(S(=O)(=O)c2cccs2)c2nc3ccccc3nc21,-6.6%
14,Cc1ccc2c(c1)-c1c(ssc1=S)C(C)(C)N2C(=O)CN1C(=O)c2ccccc2C1=O,-19.4%
15,COc1ccc(/C=N/Nc2nc3ccccc3o2)cc1OC,-32.9%
16,CCc1cc(C(c2ccccc2OC)N2CCOCC2)c(NC(=O)c2ccccc2)s1 (stereo unspecified),3.5%

row,SMILES,inhibition
1,S=C(NCc1cccs1)Nc1ccc(Cl)cc1,-27.9%
2,CCC(=O)Nc1ccc2nc(C)n(Cc3ccccc3Cl)c(=O)c2c1,-5.1%
3,CC1=NN(Cc2ccccc2)C(=O)/C1=C/c1ccc(N(C)C)cc1,3.7%
4,CCCCNC(=O)CSc1nc2n[nH]c(C)c2c(=N)n1-c1cccc(Cl)c1C,10.7%
5,CSCc1cc(N2CCOCC2)nc(SCc2ccc(Cl)cc2Cl)n1,5.1%
6,COc1ccc(-c2nnc(SCC(=O)NC3CCCCC3)o2)cc1OC,87.2% (active)
7,O=C(/C=C/c1ccco1)Nc1ccc(Oc2ccccc2)cc1,6.5%
8,CCC1(CC)NC(=O)N(CC(=O)OCC(=O)Nc2ccc(C(F)(F)F)cc2)C1=O,9.5%
9,Cc1cc(C(=O)CSc2nc(N)cc(=O)[nH]2)c(C)n1CCc1ccc(Cl)cc1,16.5%
10,Cc1cccc(C)c1NC1=NC(=S)N(c2ccc(N(C)C)cc2)C1(C)C,-2.5%
11,O=C(CSCc1ccccc1Cl)NNC(=O)c1ccccc1,2.9%
12,COc1ccc(-c2c(C(C)=O)c(C)nc3sc4c(=O)n(-c5ccc(C)cc5)nnc4c23)cc1,12%
13,Cc1cc(=O)oc2cc(OCC3CC(c4ccccc4Cl)=NO3)ccc12 (stereo unspecified),59.7% (active)
14,CCCNC(=O)NCc1ccc(N2CCCC2=O)cc1,3.5%
15,CCn1nccc1C(=O)Nc1ccc(Cl)c(Cl)c1,2.3%
